Data reported in PubChem BioAssay AID1159580 (chemical genetic matrix, 2015).
Values joined by “and” are separate entries in the source; they are usually repeats but may differ in a detail not shown here. Equal values may be shown once. Among all 5,500 compounds or so, about 2,000 (36%) were called active. Roughly 18% stayed inconclusive and do not appear here. No stated cut-off is given here; in the data, active means normalized growth mostly below about 0.91 (no sharp cut-off); inconclusive means no clear call, values can overlap the other calls; inactive means mostly above about 0.92. The list shows a part of the results.

Experiment: chemical genetic growth profiling, strain panel (AID 1159580);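 further: tested at 20 µM; growth read once vehicle control cultures reached saturation at 30 °C; 1 = growth at the plate median or of vehicle wells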
Settings: S. cerevisiae deletion strains, growth OD
[1] = locus YMR307W, strain GAS1, stronger effect = lower value
[2] = locus YPL055C, strain LGE1, stronger effect = lower value

Measured: normalized growth

CC(N)Cc1c[nH]c2ccc(O)cc12 (centres undefined)
inactive: locus YAL013W, strain DEP1, stronger effect = lower value 1.02 | locus YAL040C, strain CLN3, stronger effect = lower value 1 | locus YCL061C, strain MRC1 (second series), stronger effect = lower value 1 | locus YDR363W, strain ESC2, stronger effect = lower value 1.03 | locus YER002W, strain NOP16, stronger effect = lower value 1 | [1] 1 | locus YNL153C, strain GIM3, stronger effect = lower value 1.01 | locus YNL175C, strain NOP13, stronger effect = lower value 1.01 | locus YNL197C, strain WHI3, stronger effect = lower value 1.04 | locus YNL224C, strain SQS1, stronger effect = lower value 1.02 | locus YOR083W, strain WHI5 (second series), stronger effect = lower value 1.01 | [2] 1.01

CC[C@@H](CO)NCCN[C@@H](CC)CO
inactive: locus YAL021C, strain ccr4, stronger effect = lower value 1.01 | locus YAL026C, strain drs2, stronger effect = lower value 1 | locus YAL030W, strain snc1, stronger effect = lower value 1.01 | locus YBL061C, strain skt5, stronger effect = lower value 1.02 | locus YBR009C, strain hhf1, stronger effect = lower value 1 | locus YBR021W, strain FUR4, stronger effect = lower value 1.02 | locus YBR023C, strain chs3, stronger effect = lower value 1.04 | locus YBR171W, strain sec66, stronger effect = lower value 1.02 | locus YBR229C, strain ROT2, stronger effect = lower value 1.01 | locus YBR231C, strain swc5, stronger effect = lower value 0.968 | locus YBR279W, strain paf1, stronger effect = lower value 1.02 | locus YCL011C, strain gbp2, stronger effect = lower value 1.03 | locus YCL016C, strain dcc1, stronger effect = lower value 1.04 | locus YCL029C, strain bik1, stronger effect = lower value 1 | locus YCL061C, strain MRC1, stronger effect = lower value 1.03 | locus YCL069W, strain vba3, stronger effect = lower value 1 | locus YCR088W, strain abp1, stronger effect = lower value 1.01 | locus YDL005C, strain med2, stronger effect = lower value 1 | locus YDL035C, strain GPR1, stronger effect = lower value 1.02 | locus YDL040C, strain nat1, stronger effect = lower value 1 | locus YDL074C, strain BRE1, stronger effect = lower value 1.04 | locus YDL101C, strain DUN1, stronger effect = lower value 1.02 | locus YDL134C, strain PPH21, stronger effect = lower value 1.02 | locus YDL185W, strain tfp1, stronger effect = lower value 1 | locus YDL192W, strain arf1, stronger effect = lower value 1 | locus YDR001C, strain nth1, stronger effect = lower value 1.01 | locus YDR069C, strain doa4, stronger effect = lower value 0.996 | locus YDR101C, strain arx1, stronger effect = lower value 0.987 | locus YDR137W, strain rgp1, stronger effect = lower value 1.01 | locus YDR150W, strain NUM1, stronger effect = lower value 1 | locus YDR159W, strain sac3, stronger effect = lower value 0.959 | locus YDR162C, strain NBP2, stronger effect = lower value 1.01 | locus YDR195W, strain ref2 0.964 | locus YDR297W, strain sur2, stronger effect = lower value 1.02 | locus YDR318W, strain mcm21, stronger effect = lower value 1.01 | locus YDR334W, strain swr1, stronger effect = lower value 1.01 | locus YDR335W, strain msn5, stronger effect = lower value 1.01 | locus YDR388W, stronger effect = lower value 1 | locus YDR392W, strain spt3, stronger effect = lower value 0.985 | locus YDR502C, strain sam2, stronger effect = lower value 1.03 | locus YEL003W, strain gim4, stronger effect = lower value 0.999 | locus YEL037C, strain rad23, stronger effect = lower value 1.01 | locus YEL061C, strain CIN8 (second series), stronger effect = lower value 1.01 | locus YEL061C, strain CIN8, stronger effect = lower value 1.01 | locus YER015W, strain faa2, stronger effect = lower value 1.01 | locus YER016W, strain bim1, stronger effect = lower value 0.985 | locus YER110C, stronger effect = lower value 1.01 | locus YER111C, strain swi4, stronger effect = lower value 1.01 | locus YER155C, strain BEM2 (second series), stronger effect = lower value 0.999 | locus YER155C, strain BEM2, stronger effect = lower value 1.01 | locus YER167W, strain BCK2, stronger effect = lower value 1.01 | locus YFR010W, strain ubp6, stronger effect = lower value 1 | locus YGL078C, strain dbp3, stronger effect = lower value 1 | locus YGL086W, strain mad1, stronger effect = lower value 0.988 | locus YGL167C, strain pmr1, stronger effect = lower value 1.01 | locus YGL173C, strain kem1, stronger effect = lower value 1.01 | locus YGL227W, strain vid30, stronger effect = lower value 1.02 | locus YGL240W, strain doc1, stronger effect = lower value 0.995 | locus YGL248W, strain PDE1, stronger effect = lower value 1.02 | locus YGL253W, strain hxk2, stronger effect = lower value 0.999 | locus YGR078C, strain PAC10, stronger effect = lower value 1.01 | locus YGR135W, strain pre9, stronger effect = lower value 1.04 | locus YGR229C, strain SMI1, stronger effect = lower value 1.02 | locus YGR252W, strain gcn5, stronger effect = lower value 1.04 | locus YHR013C, strain ard1, stronger effect = lower value 1.04 | locus YHR027C, strain rpn1, stronger effect = lower value 1 | locus YHR030C, strain SLT2, stronger effect = lower value 1 and 1.04 | locus YHR079C, strain IRE1 (second series), stronger effect = lower value 0.987 | locus YHR079C, strain IRE1, stronger effect = lower value 1.04 | locus YHR094C, strain hxt1, stronger effect = lower value 1.01 | locus YHR129C, strain ARP1, stronger effect = lower value 1.02 | locus YHR142W, strain chs7, stronger effect = lower value 1.02 | locus YHR200W, strain rpn10, stronger effect = lower value 1 | locus YIL066C, strain RNR3, stronger effect = lower value 1.01 | locus YIL073C, strain SPO22, stronger effect = lower value 1.02 | locus YIL125W, strain kgd1, stronger effect = lower value 1 | locus YIR030C, strain dcg1, stronger effect = lower value 1 | locus YJL092W, strain hpr5, stronger effect = lower value 1.02 | locus YJL095W, strain BCK1 (second series), stronger effect = lower value 1.02 | locus YJL095W, strain BCK1, stronger effect = lower value 1.03 and 1.02 | locus YJL115W, strain asf1, stronger effect = lower value 1.01 | locus YJL129C, strain trk1, stronger effect = lower value 1.02 | locus YJL134W, strain LCB3, stronger effect = lower value 1.02 | locus YJL154C, strain vps35, stronger effect = lower value 1 | locus YJL164C, strain tpk1, stronger effect = lower value 1.02 | locus YJL166W, strain qcr8, stronger effect = lower value 1.05 | locus YJL168C, strain set2, stronger effect = lower value 1.03 | locus YJL187C, strain SWE1 (second series), stronger effect = lower value 1.01 | locus YJL187C, strain SWE1, stronger effect = lower value 1 | locus YJR043C, strain POL32, stronger effect = lower value 1.01 | locus YJR066W, strain TOR1, stronger effect = lower value 0.909 | locus YKL009W, strain mrt4, stronger effect = lower value 0.996 | locus YKL068W, stronger effect = lower value 0.994 | locus YKL085W, strain MDH1 (second series), stronger effect = lower value 1 | locus YKL085W, strain MDH1, stronger effect = lower value 1 | locus YKL160W, strain elf1, stronger effect = lower value 1.05 | locus YKR001C, strain vps1, stronger effect = lower value 0.991 | locus YKR026C, strain gcn3, stronger effect = lower value 1.01 | locus YKR091W, strain srl3, stronger effect = lower value 1.01 | locus YLL001W, strain dnm1, stronger effect = lower value 1.05 | locus YLL026W, stronger effect = lower value 1.01 | locus YLL041C, strain sdh2, stronger effect = lower value 1 | locus YLR027C, strain aat2, stronger effect = lower value 0.992 | locus YLR039C, strain RIC1, stronger effect = lower value 1.1 | locus YLR058C, strain SHM2, stronger effect = lower value 1.02 | locus YLR102C, strain apc9, stronger effect = lower value 1 | locus YLR113W, strain HOG1, stronger effect = lower value 1.1 | locus YLR221C, strain rsa3, stronger effect = lower value 1.05 | locus YLR258W, strain gsy2, stronger effect = lower value 1.02 | locus YLR262C, strain YPT6 (second series), stronger effect = lower value 1.03 | locus YLR262C, strain YPT6, stronger effect = lower value 1.05 | locus YLR268W, strain sec22, stronger effect = lower value 0.988 | locus YLR320W, strain mms22, stronger effect = lower value 1.07 | locus YLR330W, strain CHS5, stronger effect = lower value 1.01 | locus YLR342W, strain FKS1 (second series), stronger effect = lower value 1.05 | locus YLR342W, strain FKS1, stronger effect = lower value 1.02 | locus YLR357W, strain rsc2, stronger effect = lower value 0.986 | locus YLR370C, strain arc18, stronger effect = lower value 1.02 | locus YLR371W, strain rom2, stronger effect = lower value 1.01 | locus YLR384C, strain iki3, stronger effect = lower value 1.02 | locus YLR418C, strain cdc73, stronger effect = lower value 1.01 | locus YML016C, strain PPZ1, stronger effect = lower value 1.01 | locus YML032C, strain rad52, stronger effect = lower value 1.01 | locus YML120C, strain ndi1, stronger effect = lower value 1.03 | locus YML124C, strain tub3, stronger effect = lower value 0.998 | locus YMR058W, strain fet3, stronger effect = lower value 1.01 | locus YMR078C, strain ctf18, stronger effect = lower value 1.01 | locus YMR125W, strain sto1, stronger effect = lower value 1 | locus YMR129W, stronger effect = lower value 1 | locus YMR205C, strain PFK2, stronger effect = lower value 1.05 | locus YMR223W, strain ubp8, stronger effect = lower value 1.02 | locus YMR231W, strain pep5, stronger effect = lower value 1 | locus YMR263W, strain SAP30, stronger effect = lower value 1.02 | [1] 1.01 | locus YNL067W, strain RPL9B, stronger effect = lower value 1.01 | locus YNL071W, strain lat1, stronger effect = lower value 1.02 | locus YNL183C, strain NPR1, stronger effect = lower value 1 | locus YNL209W, strain ssb2, stronger effect = lower value 1.02 | locus YNL233W, strain BNI4, stronger effect = lower value 1.02 | locus YNL248C, strain rpa49, stronger effect = lower value 0.996 | locus YNL250W, strain rad50, stronger effect = lower value 0.992 | locus YNL271C, strain bni1, stronger effect = lower value 0.995 | locus YNL298W, strain CLA4, stronger effect = lower value 1.02 | locus YNL307C, strain MCK1, stronger effect = lower value 1 | locus YNL322C, strain KRE1 (second series), stronger effect = lower value 1.04 | locus YNL322C, strain KRE1, stronger effect = lower value 1.01 | locus YNR049C, strain mso1, stronger effect = lower value 1.02 | locus YNR052C, strain pop2, stronger effect = lower value 1 | locus YOL006C, strain TOP1, stronger effect = lower value 1.01 | locus YOL012C, strain htz1 0.915 | locus YOL147C, strain pex11, stronger effect = lower value 0.997 | locus YOR001W, strain rrp6, stronger effect = lower value 0.99 | locus YOR061W, strain CKA2, stronger effect = lower value 1.01 | locus YOR069W, strain VPS5, stronger effect = lower value 1.01 | locus YOR070C, strain gyp1, stronger effect = lower value 1.01 | locus YOR080W, strain dia2, stronger effect = lower value 1 | locus YOR083W, strain WHI5, stronger effect = lower value 1.07 | locus YOR106W, strain vam3, stronger effect = lower value 1.04 | locus YOR136W, strain idh2, stronger effect = lower value 0.995 | locus YOR144C, strain elg1, stronger effect = lower value 0.996 | locus YOR184W, strain ser1, stronger effect = lower value 1.03 | locus YOR231W, strain MKK1, stronger effect = lower value 1.07 | locus YOR265W, strain rbl2, stronger effect = lower value 1.01 | locus YOR270C, strain vph1, stronger effect = lower value 1.04 | locus YOR290C, strain snf2, stronger effect = lower value 0.986 | locus YOR316C, strain cot1, stronger effect = lower value 1 | locus YPL051W, strain arl3, stronger effect = lower value 1 | [2] 1.03 | locus YPL078C, strain atp4, stronger effect = lower value 1.02 | locus YPL106C, strain sse1, stronger effect = lower value 1.03 | locus YPL240C, strain hsp82, stronger effect = lower value 1.02 | locus YPL256C, strain CLN2, stronger effect = lower value 1.03 | locus YPR119W, strain clb2, stronger effect = lower value 1 | locus YPR141C, strain kar3, stronger effect = lower value 1.01 | locus YPR163C, strain tif3, stronger effect = lower value 0.989 | locus YPR167C, strain met16, stronger effect = lower value 1 | strain wtn01, stronger effect = lower value 1
